# This is one part of a sample in which the strongest signals are shown more often than they occur.
# Legend:
# Assay in all cases: glycan array binding signal (z-score within array); higher = stronger binding
# Details in all cases: glycan notation: IUPAC condensed, linker removed
# GlcA(b1-3)Gal = target: GlcA(b1-3)Gal
# Outline: (§1)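 Glycan array data came from 3228 arrays in the Consortium for Functional Glycomics database, and only arrays with an available protein sequence were kept. Glycan names were put into IUPAC-condensed notation, and columns mapping to the same glycan were averaged. The binding signal is a within-array Z-score, averaged across arrays of one protein sequence run at different concentrations or buffers and across linkers. A negative Z-score can be read as non-binding.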
# [1] = target: GlcNAc(a1-4)Gal(b1-4)GlcNAc(b1-3)Gal(b1-4)Glc
# Outline: as §1
# [2] = target: GlcNAc(b1-2)Man(a1-3)[GlcNAc(b1-4)][GlcNAc(b1-2)Man(a1-6)]Man(b1-4)GlcNAc(b1-4)GlcNAc
# Outline: as §1
# [3] = target: GlcNAc(b1-2)[GlcNAc(b1-6)]Man(a1-6)[GlcNAc(b1-2)Man(a1-3)]Man(b1-4)GlcNAc(b1-4)[Fuc(a1-6)]GlcNAc
# Outline: as §1
# [4] = target: GlcNAc(b1-3)Gal(b1-4)GlcNAc(b1-3)Gal(b1-4)GlcNAc(b1-2)Man(a1-3)[GlcNAc(b1-3)Gal(b1-4)GlcNAc(b1-3)Gal(b1-4)GlcNAc(b1-2)Man(a1-6)]Man(b1-4)GlcNAc(b1-4)GlcNAc
# Outline: as §1
# GlcNAc(b1-3)Man = target: GlcNAc(b1-3)Man
# Outline: as §1
# Kdn(a2-3)Gal(b1-4)GlcNAc = target: Kdn(a2-3)Gal(b1-4)GlcNAc
# Outline: as §1
# [5] = target: Man(a1-2)Man(a1-3)[Man(a1-2)Man(a1-6)]Man(a1-6)[Man(a1-2)Man(a1-2)Man(a1-3)]Man
# Outline: as §1
# [6] = target: Neu5Ac(a2-3)Gal(b1-3)GalNAc
# Outline: as §1
# [7] = target: Neu5Ac(a2-3)Gal(b1-3)[Fuc(a1-4)]GlcNAc(b1-3)Gal(b1-3)[Fuc(a1-4)]GlcNAc
# Outline: as §1
# [8] = target: Neu5Ac(a2-3)Gal(b1-3)[Neu5Ac(a2-6)]GalNAc
# Outline: as §1
# [9] = target: Neu5Ac(a2-3)Gal(b1-4)GlcNAc(b1-3)Gal(b1-4)GlcNAc(b1-3)[Neu5Ac(a2-3)Gal(b1-4)GlcNAc(b1-3)Gal(b1-4)GlcNAc(b1-6)]GalNAc
# Outline: as §1
# [10] = target: Neu5Ac(a2-3)Gal(b1-4)GlcNAc(b1-3)[Neu5Ac(a2-3)Gal(b1-4)GlcNAc(b1-6)]GalNAc
# Outline: as §1
# [11] = target: Neu5Ac(a2-3)Gal(b1-4)[Fuc(a1-3)]GlcNAc(b1-6)[Neu5Ac(a2-3)Gal(b1-3)]GalNAc
# Outline: as §1
# [12] = target: Neu5Ac(a2-3)Gal(b1-4)[Fuc(a1-3)]GlcNAc6S
# Outline: as §1
# [13] = target: Neu5Ac(a2-3)GalNAc(b1-4)GlcNAc
# Outline: as §1
# [14] = target: Neu5Ac(a2-6)Gal(b1-4)GlcNAc
# Outline: as §1
# [15] = target: Neu5Ac(a2-6)Gal(b1-4)GlcNAc(b1-2)Man(a1-3)[Neu5Ac(a2-3)Gal(b1-4)GlcNAc(b1-2)Man(a1-6)]Man(b1-4)GlcNAc(b1-4)GlcNAc
# Outline: as §1
binder,measurement,setting,value
LecB PA14 (Pseudomonas aeruginosa) (protein) MATQGVFTLPANTQFGVTAFANSAGTQTVNVQVNNETVATFTGQSTNNAIIGSKVLNSGGGGKVQILVSVNGRSSDLVSAQVILANELNFALVGSEDSTDNDYNDAVVVINWPLG,glycan array binding signal (z-score),GlcA(b1-3)Gal,0.136
same,glycan array binding signal (z-score),[1],-0.506
same,glycan array binding signal (z-score),[2],-0.629
same,glycan array binding signal (z-score),[3],-0.125
same,glycan array binding signal (z-score),[4],0.43
same,glycan array binding signal (z-score),GlcNAc(b1-3)Man,-0.123
same,glycan array binding signal (z-score),Kdn(a2-3)Gal(b1-4)GlcNAc,-0.618
same,glycan array binding signal (z-score),[5],5.22
same,glycan array binding signal (z-score),[6],-0.314
same,glycan array binding signal (z-score),[7],3.3
same,glycan array binding signal (z-score),[8],-0.618
same,glycan array binding signal (z-score),[9],-0.427
same,glycan array binding signal (z-score),[10],-0.521
same,glycan array binding signal (z-score),[11],-0.054
same,glycan array binding signal (z-score),[12],0.335
same,glycan array binding signal (z-score),[13],-0.298
same,glycan array binding signal (z-score),[14],-0.39
same,glycan array binding signal (z-score),[15],-0.741
